# A selection: hits, their analogues and other compounds. The true share with any hit is near 6.9%.
# NR3A LBD binder: NR3A (human) ligand-binding domain modulation; Tm shift relative to glycine control, % at 25 µM; NR3A LBD differential scanning fluorimetry, Tm shift; 0% = protein alone, 100% = glycine-bound protein; 2.5% of 340,000 active;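 active means melting temperature shift of at least 10% of the positive control shift, at one fixed dose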
# MPTP inh: blocks calcium-induced mitochondrial swelling; inhibition, % at 10 µM; isolated mouse mitochondria, Ca2+ swelling absorbance, 30 min; 1.4% of 360,000 active;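 active means inhibition of 50% or more, scaled per plate between neutral and stimulator controls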;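 further: 0% = DMSO wells given calcium and 100% = 1 mM EGTA wells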
# CSC inhib: cancer stem cell inhibition | cancer stem cell-like cells viability, luminescence | inhibition, % at 7.5 µM | 1.1% of 300,000 active | AID 2717; in the data active means inhibition above about 75%; inconclusive means no clear call, values can overlap the other calls; tested in HMLE shEcad cells
# Beta apoptosis: beta cell apoptosis inhibition; INS-1E cytokine-induced death, ATP luminescence, 48 h; percent of positive-control rescue, neutral wells zero; protection from apoptosis, % (concentration not given with the values); 0.8% of 300,000 active; AID 435005;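 active means Every replicate reaches about 75%, or at least half do and their mean reaches it too, limit read from the data; inconclusive means At least half of replicates reach the limit but their mean does not; inactive means Under half of replicates reach the limit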;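 further: 0% = cytokine-treated negative control wells and 100% = positive control rescue; higher means more ATP so stronger rescue from cytokine killing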
# Mdm2-MdmX inh: human Mdm2/MdmX binding inhibition. O15151+Q00987. SaOS-2 split-luciferase Mdm2/MdmX complementation, luminescence. inhibition, % at 8 µM. 3% of 330,000 active;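 active means inhibition of at least 50% at 8 µM in the primary screen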
# SKKanGAS inh: SKKanGAS growth inhibition; S. pyogenes SKKanGAS, kanamycin growth, BacTiter-Glo, 6 h; 1.3% of 300,000 active; inhibition, % at 7.5 µM;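 active means mean replicate score, as percent of positive control median, at least 50; inconclusive means mean below 50 but one replicate at or above 50; inactive means mean and every replicate below 50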;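 further: strain carries kanamycin resistance gene driven by streptokinase promoter and grows in 40 µg/ml kanamycin; loss of luminescence reflects streptokinase promoter inhibition or plain growth inhibition; 0% = median of DMSO wells and 100% = positive control at its reference dose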
# Mdm2-MdmX conf: human Mdm2/MdmX binding inhibition, confirmed; shares compounds with Mdm2-MdmX inh; luminescent assay; inhibition, % at 8 µM; 55% of 10,000 active; AID 489028; in the data active means inhibition above about 40%
# FLuc counter: full-length luciferase inhibition in Mdm2/MdmX counter-screen. 77% of 6,200 active. SaOS-2 full-length luciferase counterscreen, luminescence. AID 504607. inhibition, % at 8 µM. shares compounds with Mdm2-MdmX inh;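 active means mean inhibition at 8 µM reaching about 37%, which flags the compound as non-specific, limit read from the data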;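 further: p53-null SaOS-2 cells with luciferase driven by a doxycycline-inducible promoter; compound on cells about two nights before reading with doxycycline added after day one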
# Numbers without * were called inactive; u = inconclusive; x = no result shown.
SMILES,NR3A LBD binder,MPTP inh,CSC inhib,Beta apoptosis,Mdm2-MdmX inh,SKKanGAS inh,Mdm2-MdmX conf,FLuc counter
O=C(N/C=C\c1ccccc1)NCc1ccc(Cl)cc1Cl,-6,4,1,-12,14,4,x,x
C=CCNC(=O)c1ccc(Cn2c(=S)[nH]c3cc4c(cc3c2=O)OCO4)cc1,-6,5,2,5,60*,-3,11,x
CN1CCN(c2ccccc2NC(=O)c2cccc([N+](=O)[O-])c2)CC1,-2,-3,x,0,2,-4,x,x
O=C(CSc1nc2ccccc2n1-c1ccccc1)Nc1ncc(Cl)cc1Cl,-7,0,46,0,88*,7,81*,22
CCCCN(CC)CCCNC(=O)c1cc2c(=O)n(C)c3ccccc3c2n1C,3,-2,3,9,69*,2,23,x
O=C(NC1CC1)c1c(O)c2ccccc2[nH]c1=O,0,1,8,-1,59*,-2,-6,x
CCN1CCN(CCCNC(=O)c2ccc3c(c2)N(Cc2ccc(C)cc2)CCS3)CC1,3,-1,-1,5,51*,-6,6,x
Cc1ccc(-n2[nH]c(C)c(/C=N/NC(=O)c3ccc([N+](=O)[O-])cc3)c2=O)c(C)c1,x,0,36,x,53*,17,9,x
CCOc1cccc(/C=N/NC(=S)Nc2ccccc2[N+](=O)[O-])c1O,-1,11,40,70,85*,73*,83*,49*
Cn1nc(-c2ccc(N3CCOCC3)c(NS(=O)(=O)c3ccc(Cl)cc3)c2)c2ccccc2c1=O,-5,2,47,6,67*,x,36,38*
CN1CCCN(Cc2nc(-c3cccc(C(F)(F)F)c3)no2)CC1,0,2,53,-3,-36,0,x,x
O=C(O)CCn1cc(/C=N/O)c(-c2cccc([N+](=O)[O-])c2)n1,1,0,-15,-4,18,-12,x,x
Cc1ccc(C)c(N2CCN(S(=O)(=O)c3c(C)noc3/C=C/N(C)C)CC2)c1,-5,1,41,-2,56*,26,28,x
Cc1c(Cl)sn(-c2ccc(Cl)cc2)c1=O,-3,2,x,x,96*,x,99*,52*
O=C(Nc1ccccc1)/C(=C/c1ccc([N+](=O)[O-])cc1)NC(=O)c1ccco1,-2,2,7,x,67*,2,6,x
Cc1cccc(OCCCN2C(=O)C(=O)c3cc(C)ccc32)c1,-1,2,18,-2,59*,-11,69*,65*
CCc1nnc(NC(=O)CSc2nnc(-c3ccccc3O)n2-c2ccc(C)cc2C)s1,-8,2,34,5,63*,33,53*,61*
Cc1ccc(O)c(NC(=S)NC(=O)Cc2ccc(Cl)cc2)c1,-7,0,3,10,11,-5,x,x
Cc1ccc(/C=C2\SC(=S)N(CCCC(=O)Nc3cccnc3)C2=O)cc1,2,13,0,x,92*,3,72*,5
O=C1NC(CCc2ccccc2)C(=O)N1CCOc1cccc(Br)c1 (centres undefined),-4,1,8,-5,-2,-11,x,x
O=C(Nn1c(SCc2cccc([N+](=O)[O-])c2)nc2ccccc2c1=O)c1ccccc1,1,2,13,-7,-60,12,x,x
c1ccc(C2=Nn3c(nnc3-c3cccs3)SC2)cc1,-2,3,-17,x,4,-1,x,x
O=C(N/N=C/c1cccnc1)c1cccc(Cl)c1,-3,4,-8,6,-14,-3,x,x
CC(=O)Nc1ccc(SCC(=O)c2cc(C)n(-c3ccccc3F)c2C)cc1,-11,6,87*,-1,72*,-6,82*,73*
CC(=O)c1nn(-c2cccc(Br)c2)cc1C(=O)c1ccc2ccccc2c1,3,-4,x,9,63*,2,30,x
SMILES,NR3A LBD binder,MPTP inh,CSC inhib,Beta apoptosis,Mdm2-MdmX inh,SKKanGAS inh,Mdm2-MdmX conf,FLuc counter
CCC(=O)N1CCN(c2ccc(Cl)cc2NC(=O)c2cccc([N+](=O)[O-])c2)CC1,0,0,-3,4,55*,6,6,x
CC1(C)N=C(N)NC(=NCCCOc2ccc([N+](=O)[O-])cc2)N1,x,0,x,x,x,x,x,x
CCOc1ccc(N=Nc2ccc(O)c3ncccc23)cc1,-2,6,103*,55,68*,92*,81*,23
CCCCCNC(=O)C(c1cc2ccccc2o1)n1c(=O)c(-c2cc3ccccc3[nH]2)nc2ccccc21 (centres undefined),x,3,x,x,x,x,x,x
CC(C)c1nc(N2CCN(C(=O)c3ccco3)CC2)c(C#N)c2c1COC(C)(C)C2,-3,2,-6,x,16,6,x,x
O=C(COC(=O)c1ccc[nH]c1=O)Nc1ccc(N2CCCCC2)cc1,1,0,0,-7,-40,x,x,x
NC(=O)[C@@H]1CC2(CC(c3cccc(NC(=O)CC(c4ccccc4)c4ccccc4)c3)=NO2)CN1C(=O)c1ccc(Cl)cc1 (some centres undefined),6,1,37,3,52*,42,33,x
COc1cccc(-c2ccc(NC(=O)C3CCCN(CCCn4nc(C)cc4C)C3)cc2)c1 (centres undefined),-2,-1,-7,1,42,1,x,x
COc1ccc(S(=O)(=O)N2CCC(C(=O)NCC3CCCO3)CC2)cc1C (centres undefined),-3,-1,-17,8,17,4,x,x
CN1CCN(S(=O)(=O)c2ccc(C#N)cc2)C(c2ccccc2)C1 (centres undefined),1,-1,8,-8,-12,x,x,x
COc1ccccc1NNC(=O)c1cc(C(C)(C)C)nn1Cc1ccccc1,1,3,30,-1,-11,-5,x,x
COc1ccc(C(C)(C)C)cc1NC(=O)c1[nH]c(C)c(C(C)=O)c1C,1,-1,23,9,54*,0,12,x
CCN1CCN(C(=O)c2cc(COc3ccc4ncccc4c3)on2)CC1,2,11,7,45,-6,-1,x,x
CCOC(=O)c1nnc(-c2ccccc2)nc1Sc1ccccc1Cl,-1,-2,58,-11,38,2,x,x
Cc1ccc(-n2c(N)c(C(=O)Nc3c(C)n(C)n(-c4ccccc4)c3=O)c3nc4ccccc4nc32)cc1C,x,x,4,42,51*,16,28,x
O=C(CNc1cccc(Br)c1)Nc1ccc(S(=O)(=O)N2CCCCC2)cc1,x,7,x,x,x,x,x,x
